Test results published in PubChem BioAssay AID1159580 (chemical genetic matrix, 2015).
“And” between values parts separate entries of the source, which are not always exact repeats. Equal values may be shown once. In all, about 5,500 compounds went through this assay and about 2,000 (36%) were called active. Inconclusive results (about 18%) are left out. Rule as the data show it: active = normalized growth mostly below about 0.91 (no sharp cut-off); inconclusive = no clear call, values can overlap the other calls; inactive = mostly above about 0.92. The list shows a part of the results.

Experiment: chemical genetic growth profiling, strain panel (AID 1159580);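 also: tested at 20 µM; growth read once vehicle control cultures reached saturation at 30 °C; 1 = growth at the plate median or of vehicle wells; lower values mean less growth of the strain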
Conditions: S. cerevisiae deletion strains, growth OD

Measured: normalized growth

CON
inactive: locus YAL013W, strain DEP1, stronger effect = lower value 0.992 | locus YAL021C, strain ccr4, stronger effect = lower value 0.994 | locus YAL026C, strain drs2, stronger effect = lower value 1.01 | locus YAL030W, strain snc1, stronger effect = lower value 1.02 | locus YBL061C, strain skt5, stronger effect = lower value 1.01 | locus YBR009C, strain hhf1, stronger effect = lower value 1.01 | locus YBR021W, strain FUR4, stronger effect = lower value 1 | locus YBR023C, strain chs3, stronger effect = lower value 1.01 | locus YBR171W, strain sec66, stronger effect = lower value 0.995 | locus YBR229C, strain ROT2, stronger effect = lower value 1 | locus YBR231C, strain swc5, stronger effect = lower value 1.01 | locus YBR279W, strain paf1, stronger effect = lower value 0.991 | locus YCL011C, strain gbp2, stronger effect = lower value 1.02 | locus YCL016C, strain dcc1, stronger effect = lower value 1.04 | locus YCL029C, strain bik1, stronger effect = lower value 0.976 | locus YCL069W, strain vba3, stronger effect = lower value 0.976 | locus YCR088W, strain abp1, stronger effect = lower value 0.987 | locus YDL005C, strain med2, stronger effect = lower value 0.994 | locus YDL035C, strain GPR1, stronger effect = lower value 0.988 | locus YDL040C, strain nat1, stronger effect = lower value 0.994 | locus YDL074C, strain BRE1, stronger effect = lower value 1.04 | locus YDL101C, strain DUN1, stronger effect = lower value 1.01 | locus YDL134C, strain PPH21, stronger effect = lower value 0.997 | locus YDL185W, strain tfp1, stronger effect = lower value 0.968 | locus YDL192W, strain arf1, stronger effect = lower value 0.986 | locus YDR001C, strain nth1, stronger effect = lower value 0.998 | locus YDR069C, strain doa4, stronger effect = lower value 1.02 | locus YDR101C, strain arx1, stronger effect = lower value 1.02 | locus YDR137W, strain rgp1, stronger effect = lower value 1.03 | locus YDR150W, strain NUM1, stronger effect = lower value 0.993 | locus YDR159W, strain sac3, stronger effect = lower value 0.993 | locus YDR162C, strain NBP2, stronger effect = lower value 0.98 | locus YDR195W, strain ref2 0.993 | locus YDR297W, strain sur2, stronger effect = lower value 1.02 | locus YDR318W, strain mcm21, stronger effect = lower value 0.99 | locus YDR334W, strain swr1, stronger effect = lower value 0.975 | locus YDR335W, strain msn5, stronger effect = lower value 1.02 | locus YDR388W, stronger effect = lower value 1.01 | locus YDR392W, strain spt3, stronger effect = lower value 1.12 | locus YDR502C, strain sam2, stronger effect = lower value 0.999 | locus YEL003W, strain gim4, stronger effect = lower value 0.993 | locus YEL037C, strain rad23, stronger effect = lower value 0.984 | locus YEL061C, strain CIN8 (second series), stronger effect = lower value 0.99 | locus YEL061C, strain CIN8, stronger effect = lower value 0.997 | locus YER015W, strain faa2, stronger effect = lower value 1.01 | locus YER016W, strain bim1, stronger effect = lower value 1.02 | locus YER110C, stronger effect = lower value 0.981 | locus YER111C, strain swi4, stronger effect = lower value 1.01 | locus YER155C, strain BEM2 (second series), stronger effect = lower value 1.05 | locus YER155C, strain BEM2, stronger effect = lower value 0.991 | locus YER167W, strain BCK2, stronger effect = lower value 0.997 | locus YFR010W, strain ubp6, stronger effect = lower value 0.976 | locus YGL078C, strain dbp3, stronger effect = lower value 0.984 | locus YGL086W, strain mad1, stronger effect = lower value 1.02 | locus YGL167C, strain pmr1, stronger effect = lower value 0.993 | locus YGL173C, strain kem1, stronger effect = lower value 0.998 | locus YGL227W, strain vid30, stronger effect = lower value 0.995 | locus YGL240W, strain doc1, stronger effect = lower value 0.994 | locus YGL248W, strain PDE1, stronger effect = lower value 1.02 | locus YGL253W, strain hxk2, stronger effect = lower value 1.01 | locus YGR135W, strain pre9, stronger effect = lower value 0.982 | locus YGR229C, strain SMI1, stronger effect = lower value 1.01 | locus YGR252W, strain gcn5, stronger effect = lower value 1.03 | locus YHR013C, strain ard1, stronger effect = lower value 1.03 | locus YHR027C, strain rpn1, stronger effect = lower value 1.02 | locus YHR030C, strain SLT2, stronger effect = lower value 0.989 and 0.974 | locus YHR079C, strain IRE1 (second series), stronger effect = lower value 0.98 | locus YHR079C, strain IRE1, stronger effect = lower value 0.987 | locus YHR094C, strain hxt1, stronger effect = lower value 1 | locus YHR129C, strain ARP1, stronger effect = lower value 0.997 | locus YHR142W, strain chs7, stronger effect = lower value 1.01 | locus YHR200W, strain rpn10, stronger effect = lower value 0.969 | locus YIL066C, strain RNR3, stronger effect = lower value 1.02 | locus YIL073C, strain SPO22, stronger effect = lower value 0.941 | locus YIL125W, strain kgd1, stronger effect = lower value 0.999 | locus YIR030C, strain dcg1, stronger effect = lower value 0.993 | locus YJL092W, strain hpr5, stronger effect = lower value 0.998 | locus YJL095W, strain BCK1 (second series), stronger effect = lower value 1.02 | locus YJL095W, strain BCK1, stronger effect = lower value 1.06 and 0.986 | locus YJL115W, strain asf1, stronger effect = lower value 0.989 | locus YJL129C, strain trk1, stronger effect = lower value 1.02 | locus YJL134W, strain LCB3, stronger effect = lower value 0.99 | locus YJL154C, strain vps35, stronger effect = lower value 0.981 | locus YJL164C, strain tpk1, stronger effect = lower value 0.996 | locus YJL166W, strain qcr8, stronger effect = lower value 0.981 | locus YJL168C, strain set2, stronger effect = lower value 0.996 | locus YJL187C, strain SWE1 (second series), stronger effect = lower value 1.01 | locus YJR043C, strain POL32, stronger effect = lower value 1.01 | locus YJR066W, strain TOR1, stronger effect = lower value 0.92
